Screens from PubChem BioAssay.
Rows were chosen to be rich in hits. Some 7.5% of all compounds tested hit in one or more screens of this group.
ELG1 genotoxic – induces genotoxicity in HEK293T cells with luciferase-tagged ELG1. HEK293T ELG1-luciferase reporter, luminescence, 16 h. Potency, µM (highest dose often 46 µM), without a hit: at the top dose activity change, positive = activation, actives largely listed as activators. hit rate 1.3% among 330,000; also: % of control where 0% means no effect; nearly all actives have a fitted effect of over 60% in size
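After overnight (16 hr) compound treatment at 37 °C, ELG1-luciferase HEK293T cells were lysed with ONE-Glo; luminescence quantified 30 min later at room temperature.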
FLuc counter – inhibits or activates purified firefly luciferase, miR-21 counter-screen; P08659; purified FLuc, Km substrates, luminescence inhibition; Potency, µM (highest dose often 57.5 µM), for inactives: at the top dose activity change, negative = inhibition, hits mostly inhibitors; hit rate 6.9% among 360,000; AID 588342;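 also: plate controls were vehicle for no effect and reference inhibitor for full effect; nearly all actives have a fitted effect of over 55% in size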
Target sequence (P08659 whole entry, looked up): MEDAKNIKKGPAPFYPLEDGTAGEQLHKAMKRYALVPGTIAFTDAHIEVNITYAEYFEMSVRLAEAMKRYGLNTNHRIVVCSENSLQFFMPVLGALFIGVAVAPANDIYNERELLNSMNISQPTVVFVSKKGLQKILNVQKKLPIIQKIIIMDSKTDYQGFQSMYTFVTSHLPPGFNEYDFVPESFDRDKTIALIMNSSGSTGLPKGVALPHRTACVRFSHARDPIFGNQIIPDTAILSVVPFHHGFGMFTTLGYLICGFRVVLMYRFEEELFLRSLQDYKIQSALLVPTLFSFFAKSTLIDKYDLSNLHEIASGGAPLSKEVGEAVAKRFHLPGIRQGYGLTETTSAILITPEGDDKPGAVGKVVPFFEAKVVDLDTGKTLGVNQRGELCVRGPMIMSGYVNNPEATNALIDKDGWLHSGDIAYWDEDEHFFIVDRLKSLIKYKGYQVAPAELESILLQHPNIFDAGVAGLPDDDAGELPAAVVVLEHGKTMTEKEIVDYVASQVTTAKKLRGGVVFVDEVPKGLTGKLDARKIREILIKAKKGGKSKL
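Purified P. pyralis luciferase, 10 nM final, with Km-level 10 uM D-luciferin and 10 uM ATP in 50 mM Tris acetate pH 7.5, 10 mM Mg acetate, 0.01% Tween-20, 0.05% BSA; 6-point qHTS titration about 60 µM downward; luminescence read.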
Rab9 promoter act – activators of Rab9 promoter; Potency, µM (top dose mostly 9.22 µM), without a hit: top-dose activation, negative = inhibition, hits mostly activators; hit rate 2.8% among 320,000; AID 485297; Huh7 Rab9 promoter-luciferase reporter, luminescence, 24 h; also: % of control where 0% means no effect; nearly all actives have a fitted effect of over 60% in size
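Huh7 cells stably carrying a Rab9 promoter-luciferase reporter, 1500 cells per well in OP-MEM I with 10% FBS, treated with compound 24 hours at 37C. Luciferase activity read by luminescence after 10 minutes with Amplite reagent.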
SMN2 splice enh – enhancers of SMN2 splice variant expression. HEK293 SMN2-luciferase splicing reporter, luminescence, 30-36 h. Potency, µM (titrated, usually from 46.1 µM), without a hit: at the highest dose activity change, positive = activation, actives largely listed as activators. hit rate 2.8% among 210,000; also: % of control where 0% means no effect; nearly all actives have a fitted effect of over 55% in size
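HEK293 cells carry an SMN2 minigene-luciferase reporter in which exon 7 inclusion puts luciferase in frame. Cells were seeded at 2000 cells/well, attached for 10-12 hours, then exposed to compounds for 30-36 hours at 37C before ONE-Glo luminescence.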
NPC1 prom act – NPC1 promoter activation. Huh7 NPC1 promoter luciferase reporter, 24 h. Potency, µM (titrated, usually from 9.22 µM), without a hit: at the top dose activation, most hits filed as activators. hit rate 2.4% among 320,000. AID 485313; also: % of control where 0% means no effect; nearly all actives have a fitted effect of over 60% in size
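Luciferase expression driven by the NPC1 promoter was measured in stably transfected Huh7 cells after a 24 h compound incubation, using a luciferase reagent and a luminescence read.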
* marks the source's active call; other numbers are inactive results; ? = inconclusive; · = not tested or not shown. Calls follow the shape of the dose curve; as a rule, active = well fitted curve in the direction sought with a large enough effect; inconclusive = small, poorly fitted or top-dose-only effect, or another doubt; inactive = no such curve, though single readings can be large; an effect the other way counts as inactive or inconclusive. Potency is read from the fitted curve at half-maximal effect.

SMILES | ELG1 genotoxic | FLuc counter | Rab9 promoter act | SMN2 splice enh | NPC1 prom act
COc1cccc(CNC(=O)Cn2c(=O)oc3cc(S(=O)(=O)N4CCCC4)ccc32)c1 | · | -5% | · | -8% | ·
CCOC(=O)C1CCN(C(=O)CN2C(=O)COc3ccc(C(C)(C)C)cc32)CC1 | -6% | 1% | -3% | · | -4%
Cc1[nH]c2ccccc2c1C(=O)COC(=O)C1CCC(=O)N1 (configuration not stated) | 0% | 4% | 1% | 8% | 2%
COc1ccc(C)c2sc(N3CCN(C(=O)c4ccco4)CC3)nc12 | · | -12% | · | · | ·
O=C(Nc1ncc(Cc2ccccc2)s1)C1CCCO1 (configuration not stated) | ? | 4.3µM* | 2.2µM* | 5µM* | 1.1µM*
COc1cc(/C=N/NC(=O)c2cc(-c3ccccc3)sc2N)cc(OC)c1OC | -8% | 4.8µM* | 0% | · | 6%
CC1CCN(c2nc(-c3ccncc3)nc3ccccc23)CC1 | -6% | 2% | -3% | 0% | -3%
CC(C)(C)c1ccc(CNc2ccc([N+](=O)[O-])cn2)cc1 | ? | 12µM* | ? | ? | 26%
O=C(/C=C/c1ccccc1)CC(=O)c1ccccc1O | ? | 15µM* | ? | · | 26%
O=C(CN1C(=O)c2ccccc2S1(=O)=O)N1CCOCC1 | 11% | -2% | 3% | ? | 9%
Cc1ccc(NC(=O)c2cnc(SCC(=O)NCC3CCCO3)n(C)c2=O)cc1C (configuration not stated) | 21µM* | 4.8µM* | ? | · | ?
C=C1[C@@H](C)C2[C@H](Cc3ccccc3)NC(=O)[C@]23OC(=O)CC[C@H](O)CCC[C@H](C)C/C=C/[C@H]3[C@@H]1O (some centres not stated) | 0% | -1% | -10% | · | -32%
COc1ccc2cc(CCNC(=O)c3ccco3)c(=O)[nH]c2c1 | 10µM* | 12µM* | 1.4µM* | · | 1.6µM*
C1CCCC1 | · | · | · | -2% | ·
CC(C)(C)OC(=O)n1cc(CCO)c2ccccc21 | -3% | -8% | -7% | · | 9%
COc1cc2c(cc1NC(=O)C1CCCO1)oc1ccccc12 (configuration not stated) | 4.6µM* | 6µM* | 3.5µM* | 25µM* | 4µM*
COc1ccc(CCCC(=O)Nc2ccccc2F)cc1 | ? | 13µM* | ? | 15% | 19%
CC(C(=O)Nc1ncc([N+](=O)[O-])s1)N1C(=O)c2ccccc2S1(=O)=O (configuration not stated) | 2% | -1% | 1% | · | -3%
COc1cc(NC(=O)c2ccc3c(SCC(=O)O)c4c(nc3c2)CCC4)cc(OC)c1OC | 4% | -16% | 0% | · | -3%
Cc1cc2nn(-c3ccc(Cl)cc3)nc2cc1N | ? | 0.34µM* | 22% | · | ?
CC1CCN(C(=O)c2cc(-c3ccc(Cl)cc3)on2)CC1 | · | 6µM* | · | 15% | ·
Cc1ccc(NC(=S)Nc2cccc(-c3n[nH]c(=S)o3)c2)cc1 | 15% | 17µM* | ? | · | -1%
O=C(O)Cc1ccc(NC(=O)Nc2ccc3c(c2)OCO3)cc1 | ? | 9.5µM* | ? | · | 26%
O=[N+]([O-])c1ccc(S(=O)(=O)N2CCN=C2SCc2cccnc2)cc1 | -2% | -1% | -10% | -28% | -2%
COc1ccc(-c2coc3cc(OC4OC(CO)C(O)C(O)C4O)ccc3c2=O)cc1 (configuration not stated) | 8.2µM* | 11µM* | 1.6µM* | · | 1.6µM*
SMILES | ELG1 genotoxic | FLuc counter | Rab9 promoter act | SMN2 splice enh | NPC1 prom act
COc1ccc(Cl)cc1S(=O)(=O)Nc1ncn[nH]1 | 1% | 1% | -1% | · | 1%
COc1cccc(C(=O)NCC(=O)OCC(=O)NC2CCCCC2)c1 | 4% | · | · | · | ·
CSCCC(NC(=O)c1ccco1)C(=O)N1CC=C(c2ccccc2)CC1 (configuration not stated) | -9% | -6% | 8% | · | 0%
CC1=NN(c2nc(-c3ccc(F)cc3)cs2)C(=O)C1 | 2% | 17µM* | 2% | -6% | 0%
Fc1cccc(-n2ncc3c2ncn2nc(Cc4ccccc4)nc32)c1 | · | -4% | · | -1% | ·
O=C(CCCCCCCC(=O)c1ccccc1)c1ccccc1 | 0% | -18% | -7% | 1% | 10%
CCOC(=O)Cn1c(S(=O)(=O)Cc2ccc(F)cc2)nc(-c2ccccc2)c1-c1ccccc1 | -8% | -1% | 2% | 7.1µM* | 1%
O=C(O)c1ccccc1-c1noc(-c2ccccc2F)n1 | · | 9.5µM* | 2µM* | · | 3.5µM*
O=C(c1ccccc1)c1ccc(-c2ccc(O)cc2)cc1 | ? | 17µM* | 3.2µM* | · | -2%
CCc1ccc(NC(=O)c2cc(C(C)C)on2)cc1 | ? | 1.9µM* | 0.63µM* | 1.4µM* | 0.89µM*
COc1ccccc1Nc1cc(C(=O)NCc2cccs2)c2ccccc2n1 | · | 9.5µM* | · | -42% | ·
CCC(CC)C(=O)Nc1ccc2nc(SCc3ccccc3)sc2c1 | · | -2% | · | · | ·
O=C(O)c1ccc(COc2ccccc2Cl)cc1 | 2% | 21µM* | 24% | 12% | 14%
COC(=O)c1cccc(NC(=O)CCc2c(C)noc2C)c1 | 2% | 2% | -1% | · | 2%
C(=N\Nc1nc2ccccc2s1)/c1ccccn1 | ? | 0.076µM* | -28% | · | -6%
Cc1ccc(OCc2ccc(C(=O)Nc3ccc(S(N)(=O)=O)cc3)o2)cc1 | 15% | -16% | 18% | -2% | 3%
O=[N+]([O-])c1ccc2c(c1)ncn2-c1ccccc1 | -1% | -9% | -1% | -9% | 6%
COc1cc(CNc2ccc3[nH]c(=O)[nH]c3c2)cc(Cl)c1OCc1ccc(F)cc1 | · | -4% | · | · | ·
COc1ccc(C(=O)Nc2ccc(Cl)cn2)cc1Cl | ? | 11µM* | 3.5µM* | ? | 2.5µM*
Cc1nc(NC(=O)c2ccc(Cl)cc2)sc1-c1csc(Nc2cccc(F)c2)n1 | -3% | 11µM* | 0% | -9% | 14%
Cc1cccc(-c2noc(Cc3ccc(Cl)cc3)n2)c1 | 18µM* | ? | ? | ? | 28%
O=[N+]([O-])c1cccnc1Oc1ccc(C2SCCS2)cc1 | ? | 21µM* | ? | · | ?
